Laboratory results: PubChem BioAssay (Tox21)
“And” between values parts separate entries of the source, which are not always exact repeats. Equal values may be shown once. Results filed as inconclusive are left out. Entries that show only a call come without a potency. Where a structure was tested more than once in an assay, its records may differ in their call. The source made the active and inactive calls. Unless noted, calls come from the whole dose curve; as a rule, active = well fitted curve in the direction sought with a large enough effect in the repeat runs; inconclusive = weak or mixed curves; inactive = no such curve, though single readings can be large; an effect the other way counts as inactive or inconclusive.

Assays:
[1] = qHTS assay to identify small molecule antagonists of the estrogen related receptor (ERR) signaling pathway from Tox21 library - cell viability counter screen (AID 1224834); note: nearly all actives have a fitted effect of over 30% in size; note: potency is the fitted concentration of half-maximal effect
How it was run: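 ERR reporter cells were plated 6 h before compound addition, then exposed to test compounds in DMSO for 17.5 h at 37 C. Viability was read as CellTiter-Fluor fluorescence after a 30-minute incubation at 37 C.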

[2] = target: Luciferin 4-monooxygenase (Photinus pyralis) (UniProt P08659); assay: qHTS assay to identify small molecule inhibitors of firefly luciferase (AID 1224835); note: nearly all actives have a fitted effect of over 25% in size; note: potency is the fitted concentration of half-maximal effect
Luciferin 4-monooxygenase (Photinus pyralis), sequence (P08659 whole entry, looked up): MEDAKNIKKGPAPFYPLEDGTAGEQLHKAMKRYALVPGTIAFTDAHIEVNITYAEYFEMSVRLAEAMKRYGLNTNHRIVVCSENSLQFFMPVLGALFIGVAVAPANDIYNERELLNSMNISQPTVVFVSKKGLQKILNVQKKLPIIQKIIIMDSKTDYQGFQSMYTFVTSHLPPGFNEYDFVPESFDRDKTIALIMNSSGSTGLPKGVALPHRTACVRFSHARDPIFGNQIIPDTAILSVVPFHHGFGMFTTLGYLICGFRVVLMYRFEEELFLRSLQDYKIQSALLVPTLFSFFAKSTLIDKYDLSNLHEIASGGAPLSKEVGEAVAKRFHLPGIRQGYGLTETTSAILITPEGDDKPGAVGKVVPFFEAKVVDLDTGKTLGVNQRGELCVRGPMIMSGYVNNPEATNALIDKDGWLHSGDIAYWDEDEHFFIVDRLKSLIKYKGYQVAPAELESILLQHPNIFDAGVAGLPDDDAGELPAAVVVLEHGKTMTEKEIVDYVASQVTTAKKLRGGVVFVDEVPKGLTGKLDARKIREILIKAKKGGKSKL
How it was run: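 Quantitative HTS format; KM concentrations of both substrates. Purified P. pyralis FLuc activity quantified from luminescence images.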

[3] = qHTS assay to identify small molecule agonists of the constitutive androstane receptor (CAR) signaling pathway - cell viability counter screen (AID 1224836); note: nearly all actives have a fitted effect of over 45% in size; note: potency is the fitted concentration of half-maximal effect
How it was run: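 Counter screen multiplexed with the CAR reporter readout: HepG2 cells co-transfected with hCAR and the CYP2B6-2.2kb construct receive a 15-concentration compound series and 0.75 uM PK11195 (final), then CellTiter-Fluor fluorescence is read after 23 h.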

[4] = qHTS assay to identify small molecule antagonists of the constitutive androstane receptor (CAR) signaling pathway - cell viability counter screen (AID 1224837); note: nearly all actives have a fitted effect of over 45% in size; note: potency is the fitted concentration of half-maximal effect
How it was run: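 HepG2 cells stably expressing hCAR and a CYP2B6-2.2kb reporter were plated and pre-incubated 4 hr at 37 C/5% CO2, then given compounds at 15 concentrations plus 50 nM CITCO (final). After 23 hr, viability was read by CellTiter-Fluor fluorescence.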

[5] = target: Nuclear receptor subfamily 1 group I member 3 (Homo sapiens) (UniProt Q14994); assay: qHTS assay to identify small molecule antagonists of the constitutive androstane receptor (CAR) signaling pathway (AID 1224838); note: nearly all actives have a fitted effect of over 40% in size; note: potency is the fitted concentration of half-maximal effect
Nuclear receptor subfamily 1 group I member 3 (Homo sapiens), sequence (Q14994 whole entry, looked up): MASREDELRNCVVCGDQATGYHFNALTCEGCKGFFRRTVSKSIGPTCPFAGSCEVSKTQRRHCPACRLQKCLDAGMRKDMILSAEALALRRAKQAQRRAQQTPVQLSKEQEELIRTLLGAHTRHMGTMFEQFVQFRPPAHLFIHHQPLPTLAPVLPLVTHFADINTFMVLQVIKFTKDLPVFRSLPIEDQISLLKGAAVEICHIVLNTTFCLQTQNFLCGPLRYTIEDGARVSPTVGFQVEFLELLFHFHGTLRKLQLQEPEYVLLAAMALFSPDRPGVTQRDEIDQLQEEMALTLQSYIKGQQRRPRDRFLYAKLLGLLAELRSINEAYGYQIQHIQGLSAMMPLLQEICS
How it was run: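 HepG2 cells stably co-transfected with hCAR and a CYP2B6-2.2kb luciferase reporter were seeded 4 h before compound addition at 15 concentrations. Cells were stimulated with 50 nM CITCO (final) for 24 h at 37 C; luciferase luminescence was then read.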

[6] = target: Nuclear receptor subfamily 1 group I member 3 (Homo sapiens) (UniProt Q14994); assay: qHTS assay to identify small molecule agonists of the constitutive androstane receptor (CAR) signaling pathway (AID 1224839); note: nearly all actives have a fitted effect of over 15% in size; note: potency is the fitted concentration of half-maximal effect
How it was run: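 A 15-concentration quantitative screen uses HepG2 cells co-transfected stably with human CAR and CYP2B6-2.2kb reporter. Treatment lasts 24 h with 0.75 uM PK11195 final present; ONE-Glo luminescence is the signal.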

[7] = qHTS assay to identify small molecule antagonists of the estrogen related receptor signaling pathway with the pleiotropic PPARgamma coactivator (PGC) from Tox21 10K library - cell viability counter screen (AID 1224840; active = well fitted cell-killing curve with a large enough effect in the repeat runs, not every such curve was filed as active; note: nearly all actives have a fitted effect of over 40% in size; note: potency is the fitted concentration of half-maximal effect)
How it was run: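 PGC/ERR cells were seeded at 2,000 cells/well and left 6 hours at 37 C/5% CO2 before pin-tool addition of compounds in DMSO. After 17.5 hours at 37 C, CellTiter-Fluor was added and fluorescence read 30 minutes later.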

[8] = qHTS assay to identify small molecule antagonists of the estrogen related receptor signaling pathway with the pleiotropic PPARgamma coactivator (PGC) from Tox21 10K library (AID 1224841; call rule not given here; note: actives are mostly falling curves and most rising ones were filed inactive; nearly all actives have a fitted effect of over 50% in size)
How it was run: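 PGC/ERR reporter cells were seeded at 2,000 cells/well and held 6 hours at 37 C/5% CO2 before pin-tool addition of compounds in DMSO. After 18 hours at 37 C, One-Glo was added and luminescence read after 30 minutes at room temperature.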

[9] = target: Thyrotropin receptor (Homo sapiens) (UniProt P16473); assay: qHTS assay to identify small molecule agonists of the thyroid stimulating hormone receptor (TSHR) signaling pathway (AID 1224843; calls by dose curve; note: nearly all actives have a fitted effect of over 45% in size)
Thyrotropin receptor (Homo sapiens), sequence (P16473 whole entry, looked up): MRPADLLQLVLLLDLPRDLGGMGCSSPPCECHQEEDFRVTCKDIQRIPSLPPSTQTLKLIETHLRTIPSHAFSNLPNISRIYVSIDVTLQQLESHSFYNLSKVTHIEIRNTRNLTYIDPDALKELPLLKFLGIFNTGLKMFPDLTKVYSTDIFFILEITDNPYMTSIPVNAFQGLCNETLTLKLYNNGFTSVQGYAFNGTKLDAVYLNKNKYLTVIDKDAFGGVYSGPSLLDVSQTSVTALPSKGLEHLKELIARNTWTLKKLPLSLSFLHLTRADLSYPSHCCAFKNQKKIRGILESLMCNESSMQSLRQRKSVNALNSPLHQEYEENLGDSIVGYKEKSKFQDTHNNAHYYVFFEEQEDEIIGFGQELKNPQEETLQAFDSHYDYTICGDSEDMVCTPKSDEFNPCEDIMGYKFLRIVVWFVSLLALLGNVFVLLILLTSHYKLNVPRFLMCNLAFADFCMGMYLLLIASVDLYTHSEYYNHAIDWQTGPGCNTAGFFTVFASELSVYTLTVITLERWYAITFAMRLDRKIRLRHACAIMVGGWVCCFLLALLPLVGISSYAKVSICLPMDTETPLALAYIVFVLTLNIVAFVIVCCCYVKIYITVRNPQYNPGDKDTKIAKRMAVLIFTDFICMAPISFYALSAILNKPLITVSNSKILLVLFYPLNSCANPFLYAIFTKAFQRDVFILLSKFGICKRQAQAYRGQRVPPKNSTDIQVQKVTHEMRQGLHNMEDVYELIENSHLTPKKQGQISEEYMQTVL
How it was run: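 Cell line HEK293 with TSHR; density 800/well. Exposure 30 min RT. Readout HTRF cAMP (cAMP-d2/anti-cAMP-cryptate), 1 h RT before reading.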

[10] = qHTS assay to identify small molecule agonists of the hypoxia (HIF-1) signaling pathway - cell viability counter screen (AID 1224844; calls by dose curve; note: nearly all actives have a fitted effect of over 50% in size; note: potency is the fitted concentration of half-maximal effect)
How it was run: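 HRE-bla ME-180 cells in medium with 0.5% dialyzed FBS were preincubated 5 hrs at 37C, exposed to compounds for 17 hrs, then viability was read as CellTiter-Glo luminescence after 30 min at room temperature, in the reporter wells.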

[11] = qHTS assay to identify small molecule agonists of H2AX (AID 1224845; active = well fitted activation curve with a large enough effect in the signal ratio in the repeat runs, not every such curve was filed as active; the % refers to the signal ratio)
How it was run: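 Wild-type CHO-K1 cells plated overnight, then exposed 3 hr at 37C to compounds at 15 concentrations (0.76% DMSO). Lysed, then HTRF anti-pH2AX(S139)-cryptate/anti-H2AX-d2 detection after 24 hr at room temperature; emissions 665 and 620 nm.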

[12] = qHTS assay to identify small molecule agonists of H2AX - cell viability counter screen (AID 1224847; calls by dose curve; note: nearly all actives have a fitted effect of over 30% in size; note: potency is the fitted concentration of half-maximal effect)
How it was run: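 We seed wild-type CHO-K1 cells overnight, treat them for 3 hr at 37C with compounds in 15-concentration series, and quantify remaining viability by CellTiter-Glo luminescence.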

[13] = qHTS assay to identify small molecule antagonists of the estrogen related receptor (ERR) signaling pathway from Tox21 library (AID 1224848); note: nearly all actives have a fitted effect of over 50% in size; note: potency is the fitted concentration of half-maximal effect
How it was run: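 Screening used an ERR reporter line supplied by NTP, exposed for 18 h at 37 C to library compounds delivered in DMSO. Signal was luciferase luminescence developed with ONE-Glo at room temperature for 30 min.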

[14] = qHTS assay to identify small molecule agonists of the estrogen related receptor (ERR) signaling pathway from Tox21 library (AID 1224849; calls by dose curve; note: nearly all actives have a fitted effect of over 15% in size); conditions: ERR reporter cell line, ONE-Glo luciferase, 18 h; at 92.4 µM (top of the series) unless noted
How it was run: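 ERR reporter cell line (NTP) seeded, rested 6 h at 37 C/5% CO2, then pinned with Tox21 compounds in DMSO. After 18 h at 37 C, ONE-Glo luciferase luminescence was read following 30 min at room temperature.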

[15] = qHTS RealTime-Glo MT Cell Viability Assay in HepG2 cells - 24 hour (AID 1224867); note: nearly all actives have a fitted effect of over 50% in size
How it was run: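 Viability was tracked continuously by NanoLuc luminescence from prosubstrate reduced by living HepG2 cells, at successive time points over 40 h of compound exposure. Cells with reagent were preincubated 5 h at 37 °C before compound addition.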

[16] = qHTS RealTime-Glo MT Cell Viability Assay in HepG2 cells - 40 hour (AID 1224870); note: nearly all actives have a fitted effect of over 50% in size; note: potency is the fitted concentration of half-maximal effect
How it was run: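 HepG2 cells mixed with RealTime-Glo MT reagents (NanoLuc plus cell-permeant prosubstrate) were seeded at 600 cells/well, incubated 5 h at 37 C/5% CO2, then pinned with compounds in DMSO; nonlytic luminescence tracked viability during 40 h treatment.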

[17] = qHTS RealTime-Glo MT Cell Viability Assay in HEK293 cells - 32 hour (AID 1224868); note: nearly all actives have a fitted effect of over 50% in size; note: potency is the fitted concentration of half-maximal effect
How it was run: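 Viability tracked continuously by luminescence as live cells reduce a prosubstrate for NanoLuc; HEK293 cells preincubated 5 h, compound-treated at 37 C, and read at 0, 8, 16, 24, 32 and 40 h.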

[18] = A CellTox Green Cytotoxicity Assay to monitor cytotoxicity in HEK293 cells - 0 hour (AID 1224869); note: nearly all actives have a fitted effect of over 50% in size
How it was run: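 HEK293 cells premixed with CellTox Green dye were seeded at 600 cells/well and left 5 h at 37 C/5% CO2 before pin transfer of 23 nL compound in DMSO. Fluorescence from dye bound to dead-cell DNA was read during 40 h treatment.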

[19] = qHTS assay to identify small molecule agonists of the estrogen related receptor signaling pathway with the pleiotropic PPARgamma coactivator (PGC) from Tox21 10K library (AID 1224842); note: nearly all actives have a fitted effect of over 15% in size
How it was run: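 PGC/ERR reporter cells (NTP line) were seeded 2,000 per well, rested 6 h at 37 C/5% CO2, then pin-dosed with compounds in DMSO for 18 h at 37 C; luciferase read by One-Glo luminescence after 30 min at room temperature.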

[20] = qHTS assay to identify small molecule agonists of the hypoxia (HIF-1) signaling pathway (AID 1224846; active = well fitted activation curve with a large enough effect in the signal ratio in the repeat runs, not every such curve was filed as active; the % refers to the signal ratio)
How it was run: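 HRE-bla ME-180 cells (beta-lactamase reporter under hypoxia response element) were plated at 2,000 cells/well in medium with 0.5% dialyzed FBS, rested 5 hrs, then given compounds in DMSO for 17 hrs at 37C, 5% CO2. Reporter induction was read with CCF4-AM FRET substrate.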

Compound	Potency [1]	Potency [2]	Potency [3]	Potency [4]	Potency [5]	Potency [6]	Potency [7]	Potency [8]	Potency [9]	Potency [10]	Potency [11]	Potency [12]	Potency [13]	activity change, positive = activation [14]	Potency [15]	Potency [16]	Potency [17]	Potency [18]	Potency [19]	Potency [20]
CN=C=O	inactive	inactive	inactive	inactive	inactive	inactive	inactive	inactive	inactive	inactive	inactive	inactive	inactive	0.484% (inactive)	inactive	inactive	–	–	–	–
CNC(=O)CSP(=O)(OC)OC	inactive	inactive	inactive	inactive	inactive	inactive	inactive	–	inactive	inactive	inactive	–	–	–	inactive	inactive	inactive	inactive	–	–
Nc1cc(Cl)ccc1Cl	inactive	inactive	inactive	inactive	inactive	inactive	inactive	inactive	inactive	inactive	–	inactive	inactive	-0.0267% (inactive)	inactive	inactive	–	inactive	inactive	inactive
N#Cc1sc2c(=O)c3ccccc3c(=O)c=2sc1C#N	48.6 µM (active)	4.48 µM (active)	8.63 µM (active)	6.11 µM (active)	8.63 µM (active)	2.17 µM (active)	48.6 µM (active)	–	–	4.9 µM (active)	–	101 µM (active)	61.1 µM (active)	-74.5% (inactive)	–	11 µM (active)	17.4 µM (active)	–	inactive	–
c1ccc(N=NNc2ccccc2)cc1	39.9 µM (active) and 27.3 µM (active)	6.54 µM (active) and 6.33 µM (active)	inactive	inactive	inactive	28.3 µM (active) and 27.3 µM (active)	inactive	inactive	inactive	inactive	–	92.9 µM (active) and 101 µM (active)	inactive	51.9% (active) and 0.0484% (inactive)	inactive	inactive	inactive	inactive	–	inactive
CC1CN1 (configuration not stated)	inactive	inactive	inactive	inactive	inactive	inactive	inactive	–	inactive	inactive	inactive	inactive	–	–	inactive	inactive	inactive	inactive	–	inactive
O=P(Cl)(Cl)Cl	inactive	inactive	inactive	inactive	inactive	inactive	inactive	–	inactive	inactive	inactive	inactive	–	–	inactive	inactive	inactive	–	–	inactive
O=c1[nH]c(Cl)c(Cl)cc1Cl	inactive	inactive	inactive	inactive	inactive	inactive	inactive	–	inactive	inactive	inactive	inactive	–	-28.7% (inactive)	inactive	inactive	inactive	inactive	inactive	inactive
Cc1ccccc1OP(=O)(Oc1ccccc1C)Oc1ccccc1C	inactive	inactive	inactive	inactive	inactive	21.8 µM (active)	inactive	inactive	inactive	inactive	inactive	90.1 µM (active)	inactive	-4.53% (inactive)	inactive	inactive	–	inactive	–	inactive
CCNS(=O)(=O)C(F)(F)C(F)(F)C(F)(F)C(F)(F)C(F)(F)C(F)(F)C(F)(F)C(F)(F)F	inactive	inactive	inactive	inactive	inactive	inactive	inactive	inactive	–	inactive	inactive	inactive	inactive	-10.2% (inactive)	inactive	inactive	inactive	inactive	inactive	inactive
O=C(NC(=O)c1ccccc1Cl)Nc1ccc(OC(F)(F)F)cc1	inactive	inactive	inactive	inactive	inactive	inactive	inactive	–	inactive	inactive	–	–	–	–	inactive	inactive	–	–	–	inactive
CC(C)Br	inactive	inactive	inactive	–	inactive	inactive	inactive	–	inactive	inactive	inactive	inactive	–	–	inactive	inactive	inactive	inactive	–	inactive
CCn1cc[n+](C)c1 (tested in a mixture with another compound)	inactive	inactive	inactive	inactive	–	–	inactive	–	–	inactive	–	inactive	–	–	inactive	inactive	inactive	–	–	inactive
CCN(CC)CCc1c[nH]c2ccccc12	inactive	inactive	inactive	inactive	–	–	inactive	–	inactive	inactive	inactive	inactive	–	–	–	inactive	inactive	inactive	–	inactive
O=[N+]([O-])C(Br)Br	inactive	28.3 µM (active)	inactive	–	inactive	inactive	–	inactive	inactive	43.7 µM (active)	inactive	inactive	inactive	5.44% (inactive)	–	–	55 µM (active)	inactive	inactive	–
